According to PubChem BioAssay AID602393 (Broad Institute, 2012):
About 7,000 (2%) of roughly 350,000 compounds were called active. Cut-off read from the data, not from the text of the source: active = activation above about 40%; inconclusive = no clear call, values can overlap the other calls; inactive = below that. For the sample, actives were picked, then their nearest neighbours and some compounds at random.

Assay: Bmi1 luciferase reporter increase in mESCs, primary screen, esBAF inhibitor project, mouse ES cells, Bmi1 luciferase knock-in, single point (AID 602393);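 note: 0% = median of the plate's neutral control wells and 100% = double that signal; a rise in the Bmi1 reporter signal indicates esBAF inhibition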
Settings: 24 h, at 12.5 µM, stronger effect = higher value, 100% = twice the neutral-well signal

Compound | reporter increase
O=C(Nc1ccccc1C(=O)Nc1ccncc1)c1ccc([N+](=O)[O-])cc1 | -2.66% (inactive)
C=C(C)CSc1nc(N)c2c3c(sc2n1)CCC3 | 75.4% (active)
Cc1nn(-c2ccccc2)c2c1C(c1cccc([N+](=O)[O-])c1)N(c1ccccc1)C(=O)N2 (stereo not drawn) | 10.1% (inactive)
Cc1cccc2nc(CNc3ccc(F)cc3)cn12 | 56.3% (active)
O=C(NCc1ccc2c(c1)OCO2)c1ccc(Cl)s1 | 16.1% (inactive)
COCC(=O)N1C[C@@H](C)[C@H](OC)CN(C)C(=O)c2ccc(NC(=O)c3ccc(F)cc3)cc2OC[C@H]1C | -1.39% (inactive)
C[C@H](CO)N1C[C@H](C)[C@H](CN(C)C(=O)Nc2ccc(C(F)(F)F)cc2)Oc2ccc(NC(=O)C3CC3)cc2C1=O | -3.98% (inactive)
CCCN1[C@H](C(=O)NCC)[C@@H](CO)[C@@H]2Cn3c(ccc(C4=CCCC4)c3=O)[C@@H]21 | -2.59% (inactive)
C/C=C/c1ccc([C@H]2[C@@H](CO)N(C(=O)CC)[C@H]2CN(C)C(=O)C2CC2)cc1 | 5.87% (inactive)
COc1cccc(CNC(=O)[C@@H]2[C@@H](CO)[C@@H]3Cn4c(ccc(-c5ccncc5)c4=O)[C@H]2N3C(C)=O)c1 | 5.45% (inactive)
CC(OC(=O)CN1C(=O)COc2ccccc21)C(=O)NCc1ccc(F)cc1 (stereo not drawn) | -4.32% (inactive)
CO[C@H]1CN(C)C(=O)c2cc(NC(=O)Nc3cccc(F)c3)ccc2OC[C@@H](C)N(C)C[C@@H]1C | 1.05% (inactive)
CCC(=O)Nc1ccc(C(=O)NNC(=O)c2ccc(Cl)cc2)cc1 | -4.4% (inactive)
COCc1nc2ccccc2n1Cc1ccccc1Br | -3.15% (inactive)
COc1cccc(NC(=O)CSc2nnc(-c3cccnc3)o2)c1 | 13.3% (inactive)
CCOC(=O)c1ccc(-c2ccc(C(=O)Nc3cccnc3)o2)cc1 | 58.2% (active)
CO[C@@H]1CC[C@@H]2CCOc3ccc(C#N)cc3C(=O)N(C)C[C@H](c3ccccc3)CC(=O)N(C)C[C@H]1O2 | -4.55% (inactive)
COc1cccc(-c2cc3nc4c(c(N5CCC6(CC5)OCCO6)n3n2)CCCC4)c1 | 42.7% (active)
C[C@@H]1CN([C@@H](C)CO)C(=O)Cc2cc(NC(=O)Nc3ccc(F)cc3)ccc2O[C@@H]1CN(C)C(=O)NC1CCCCC1 | 1.74% (inactive)
O=C(Cc1ccc(F)cc1)N/N=C/c1ccc2c(c1)OCO2 | 52.6% (active)
CCn1c(SCC(=O)c2ccc(Cl)s2)nnc1-c1cccs1 | 46% (active)
COCC(=O)Nc1ccc2c(c1)C(=O)N(C)C[C@@H](OC)[C@H](C)CN(C(=O)c1ccccn1)[C@@H](C)CO2 | 4.23% (inactive)
C=CCc1c(C)nc2cc(-c3ccccc3)[nH]n2c1=O | 34.3% (inactive)
CC(C)C(=O)Nc1c(C(=O)c2ccc(F)cc2)oc2ccccc12 | -8.19% (inactive)

Compound | reporter increase
O=C(NNC(=O)c1ccco1)Nc1ccccc1 | 0.317% (inactive)
Cc1nonc1C1CCCN1C(=O)c1cc(COc2cccc(C(F)(F)F)c2)on1 (stereo not drawn) | -1.7% (inactive)
COc1cccc(-c2ccc3n(c2=O)C[C@H]2[C@H](CO)[C@@H](C(=O)NC4CCCC4)[C@@H]3N2C)c1 | 3.16% (inactive)
O=C(CN1CCOCC1)Nc1ccc(NC(=O)CN2CCOCC2)c(Cl)c1 | 3.57% (inactive)
C[C@H](CO)N1C[C@H](C)[C@@H](CN(C)C)OCCCC[C@H](C)Oc2ccc(NC(=O)C3CCCCC3)cc2C1=O | -0.46% (inactive)
COc1ccc(S(=O)(=O)N(C)C[C@@H]2OCCCC[C@H](C)Oc3ccc(NC(=O)Nc4ccccc4)cc3C(=O)N([C@H](C)CO)C[C@H]2C)cc1 | 6.53% (inactive)
CCOc1ccc(-n2c(SCC(=O)OC)nc3sc4c(c3c2=O)CCN(C)C4)cc1 | 4.82% (inactive)
CCOC(=O)N1CCC(NC(=O)CCc2ccccc2)CC1 | -4.64% (inactive)
CC(C)NC(=O)Nc1ccc2c(c1)C(=O)N(C)[C@@H]1CC[C@H](CC(=O)NCC3CCCCC3)O[C@@H]1CO2 | 7.05% (inactive)
CCOc1ccc(NC(=O)C/C(C)=N/NC(=O)Cc2cccs2)cc1 | -1.12% (inactive)
Cn1nnc2cc(C(=O)NCCC3=CCCCC3)ccc21 | -7.14% (inactive)
CO[C@@H]1CN(C)C(=O)c2cc(NC(=O)C3CCCCC3)ccc2OC[C@@H](C)N(C(=O)Nc2ccc(C(F)(F)F)cc2)C[C@H]1C | 9.31% (inactive)
COc1ccc(CCNC(=O)c2cc(-c3ccc4c(c3)OCO4)on2)cc1OC | 0.657% (inactive)
CCc1cc2c(=O)c(-c3ccon3)c(N)oc2cc1OC | 50.4% (active)
Cc1ccc(C(=O)Nc2ccc3c(c2)OCCO3)cc1S(=O)(=O)N1CCOCC1 | 70.5% (active)
Cc1cccc(S(=O)(=O)N[C@H]2CC[C@@H](CCNS(=O)(=O)c3ccccc3F)O[C@H]2CO)c1 | -0.839% (inactive)
O=C(NNC(=S)NC1CCCCC1)c1ccccc1Cl | 12.8% (inactive)
O=c1cc(Cn2nnc(-c3ccc(Cl)cc3)n2)nc2sccn12 | 7.92% (inactive)
Cc1nonc1NC(=O)CSc1nc2ccccc2cc1C#N | 36.1% (inactive)
O=C(N[C@H]1CC[C@@H](CCNS(=O)(=O)c2cccc(Cl)c2)O[C@@H]1CO)c1ccncc1 | 0.826% (inactive)
COc1ccccc1N1CCN(C(=O)Cn2nnc(-c3cccs3)n2)CC1 | 3.41% (inactive)
Clc1ccc(-c2csc(-c3ccncc3)n2)cc1 | 51.5% (active)
CC(C)CC#Cc1cnc2c(c1)C(=O)N([C@H](C)CO)C[C@H](C)[C@@H](CN(C)C(=O)Cc1cccnc1)O2 | -2.07% (inactive)
COc1ccc(S(=O)(=O)N2CC[C@@H]3[C@@H](CO)Nc4ccc(C#Cc5cccnc5)cc4[C@@H]32)cc1 | 7.74% (inactive)
